# Screens deposited in PubChem by University of Kansas High Throughput Screening Laboratory.
# The list is not random: actives were taken first. Their share in the collection is about 3.6%.
# mHTT-CaM PPI inh: inhibitors of human mutant huntingtin-calmodulin interaction. P42858. AlphaScreen His-mHTT/GST-CaM binding, luminescence. inhibition, % at 15 µM. 3.6% of 190,000 active;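 further: 0% = both proteins with DMSO and 100% = one protein alone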
# Pf apPOL inh: Pf-apPOL DNA polymerase inhibition | inhibition, % at 10 µM | Recombinant Pf-apPOL, molecular beacon fluorescence, 1.5 h | 0.25% of 210,000 active
# * hit, by the source's call; . = no result given. No stated cut-off is given here; in the data, active means inhibition above about 50%; inactive means the rest.
SMILES,mHTT-CaM PPI inh,Pf apPOL inh
Cc1ccc(-n2c(C)ccc2C)c([N+](=O)[O-])c1,67.4*,-2.5
CSc1cccc(C(=O)N(CCn2cccn2)c2nc3c(Cl)cccc3s2)c1,100.1*,-4.7
O=C(Nc1ccc(F)cc1F)c1ccc(-c2cncnc2)nc1,-0.1,-0.8
O=C(Nc1c2c(nn1-c1ccc(F)cc1)CSC2)C1CCCC1,57.0*,-7.3
COc1ccc(OC)c(NC(=O)C2CC(=O)N(CCc3c[nH]c4ccc(Cl)cc34)C2)c1 (stereo not drawn),80.9*,1.0
Cc1ccc(-c2coc(-c3ccc(N)cc3)n2)c(C)c1,59.2*,-0.2
COC(=O)C1CN(Cc2ccc(F)cc2)CCS(=O)(=O)N1Cc1ccc(C(F)(F)F)cc1 (stereo not drawn),68.8*,-3.3
CC1=C(C(=O)Nc2cccc(C(F)(F)F)c2)C(c2ccccn2)C2=C(CC(C)(C)CC2=O)N1 (stereo not drawn),-2.0,-9.0
O=c1c(-c2cscn2)c(C(F)(F)F)oc2cc(O)ccc12,5.0,-8.3
CC(=O)Nc1ccc(C(=O)NCc2cccc(Cl)c2)c(N2CCCCC2)c1,33.1,-5.0
CCC(=O)Nc1c2c(nn1-c1ccc(OC)cc1)CS(=O)(=O)C2,6.0,5.1
CC(=O)c1ccc(O)c2c1C1C=CCC1C(c1ccc(Cl)cc1)N2 (stereo not drawn),64.1*,-7.1
Cc1ccccc1Cc1c(C)nc2c(C(=O)NC3CCCC3)cnn2c1C,-1.0,-8.9
CCCCCCn1c(SCC(O)CO)nc2c1c(=O)[nH]c(=O)n2C (stereo not drawn),5.0,3.3
CCN(CC)c1ccc(NC(=O)CCS(=O)(=O)c2cccc3nsnc23)c(C)c1,17.0,-2.2
Cc1ccc(F)c(N2CCN(C(=O)c3ccccc3F)C(C)C2=O)c1 (stereo not drawn),8.8,-2.7
CCN(CC)c1ccc(Nc2nc(-c3c(C)nc4ccccn34)cs2)cc1,97.2*,63.5*
CCCCN(CC)S(=O)(=O)c1ccc(C(=O)Nc2nnc(C)o2)cc1,22.0,-12.6
O=c1[nH]c(-c2ccc(Br)cc2)cn1-c1ccc(Cl)cc1,63.0*,-4.5
Cc1ccc(-c2ccc(C=O)o2)c(Br)c1,-8.1,-7.3
CC(=O)N1CCc2[nH]c3ccc(C(=O)N4CCN(C(C)C)CC4)cc3c2C1,13.9,-2.7
O=S(=O)(Cc1ccccc1Cl)N1CCC2(CC1)OCCS2,-20.1,-6.5
O=C(c1ccoc1)N1CCCC(c2ccnc(-c3ccccc3)n2)C1 (stereo not drawn),30.5,-4.8
COCCN=C1Nc2ccccc2NC12CCCN(C(=O)c1cc(-c3ccccc3)n[nH]1)C2 (stereo not drawn),66.9*,-3.5
CCCCOc1ccc(S(=O)(=O)NCc2ccc3c(c2)OCO3)cc1,-0.6,-18.4
SMILES,mHTT-CaM PPI inh,Pf apPOL inh
COc1cccc(N2CCN3c4ccccc4CC(C(=O)NC(C)C)C3C2)c1 (stereo not drawn),32.2,-1.5
Cc1ccc(/C=C2\CS/C(=C\c3ccc(C)o3)C2=O)o1,100.0*,2.9
Cc1nc2c(C(=O)O)c[nH]n2c(=O)c1Cc1ccc(Cl)cc1,-4.0,35.0
CCCN(C)Cc1nc2nc(C)cc(N3CCCCCC3)n2n1,18.6,-6.7
COc1ccccc1NC(=O)c1c(NCc2ccc(OC)c(OC)c2)sc2c1CCC2,27.0,-14.7
COc1ccc(Oc2ccc(C(F)(F)F)cc2NC(=O)c2ccc(OC)cc2)cc1,.,21.3
CC1CCCN(C(=O)C2CCN(c3cnn(Cc4ccccc4)c(=O)c3)CC2)C1 (stereo not drawn),18.7,-7.7
CC(C)CC(C(=O)Nc1cccc(C(F)(F)F)c1)N1C(=O)c2ccccc2C1=O (stereo not drawn),57.0*,-0.6
CC(C)N1Cc2cc(C(=O)NCc3cc(F)cc(F)c3)sc2C1,-10.8,-0.7
CCSC1=NC(=O)/C(=C2\C=Cc3ccccc3N2CC)S1,49.0,-17.3
Cc1ccc(S(=O)(=O)N2/C(=C/COc3ccccc3)C(N3CCOCC3)c3ccccc32)cc1 (stereo not drawn),-2.0,-10.1
O=C(c1ccc(C(F)(F)F)cc1)N1CCC(n2c(-c3ccco3)nc3cccnc32)C1 (stereo not drawn),91.0*,-6.7
CCOc1cccc(C2CC(c3ccc(OC)cc3)=NC3(CCN(C)CC3)N2)c1O (stereo not drawn),7.0,3.4
Cc1ccccc1CSCc1ccc(C(=O)NCc2cccnc2)o1,10.0,9.9
Cc1ccc(-c2csc(=Nc3ccccc3)n2CCCN(C)C)cc1,73.0*,3.6
Cc1ccccc1-c1cc(-c2ccccc2O)n[nH]1,51.9*,-4.3
Fc1ccc(C2Nc3ccc(OC(F)(F)F)cc3C3C=CCC32)cc1 (stereo not drawn),37.4,.
C=CCc1ccccc1OCCCCn1ccnc1,9.3,-3.0
CCOC(=O)Cn1cnc2c(-c3ccc(Br)cc3)csc2c1=O,5.7,-12.9
CC1C(=O)N(Cc2cn(CCC3OCCCO3)nn2)CCS(=O)(=O)N1Cc1ccc(-c2cccc(N(C)C)c2)cc1 (stereo not drawn),39.5,-1.6
CC1(C)OC2OC(C(=O)N3CCOCC3)C3OC(C)(C)OC3C2O1 (stereo not drawn),-1.4,-6.7
COCC(=O)N1CCN(c2ccccc2OC)C(=O)C1C (stereo not drawn),-8.9,0.4
COc1ccc(C2C(=C(O)c3ccc(Cl)cc3)C(=O)C(=O)N2C)cc1 (stereo not drawn),4.9,-2.6
COc1ccc(NC(=O)Nc2nnc(-c3ccc(OC)cc3)s2)cc1,-0.1,-4.3
Cc1cc(N2CCCCC2)c(F)cc1[N+](=O)[O-],0.5,0.8
SMILES,mHTT-CaM PPI inh,Pf apPOL inh
Cc1ccc(CN2C(=O)NC3(CCN(C(=O)COc4cccc(C)c4)CC3)C2=O)cc1,5.0,-6.8
O=C(Nc1ccc(F)c(Cl)c1)N1CCC2(CC1)Nc1cc(F)ccc1-n1cccc12,96.9*,2.2
Cc1cccc(N2CCN(Cc3ccc(-c4ccccc4[N+](=O)[O-])o3)CC2)c1C,59.4*,3.2
CC1=NN(c2nc(-c3ccccc3)cs2)C(=O)/C1=C/c1ccc(C)s1,3.0,-8.9
O=C(O)Cn1c2ccccc2c2nnc(SCC(=O)Nc3cccc(Br)c3)nc21,25.0,-3.0
O=C(CCCn1nnc2ccccc2c1=O)NCc1cccc(Cl)c1,-82.0,-1.9
COc1ccc(NCc2ccc(SC)cc2)cc1OC,80.5*,0.2
CCN1CCN(c2ncc3c(n2)CCN(Cc2cccc(Br)c2)C3)CC1,57.4*,1.9
COc1ccc2c(c1)NC1(CCN(C(=O)COc3ccc(F)cc3)CC1)c1cccn1-2,96.0*,1.4
Cc1noc(CNC(=O)C2CCN(C(=O)c3ccc(Cn4ccnc4)cc3)CC2)n1,-13.0,-2.3
CN(C)S(=O)(=O)NC1CCCCCC1,-6.9,-2.7
COc1cccc(Oc2coc3cc(OC(=O)C(C)C)ccc3c2=O)c1,31.2,-6.0
COC(=O)c1cccc(NC(=O)N2CCC3(CC2)Nc2cc(F)ccc2-n2cccc23)c1,52.8*,-3.3
CN1CCN(C(=O)CN2C(=O)/C(=C/c3ccc(C(F)(F)F)cc3)Sc3ccccc32)CC1,51.0*,1.8
CN1CCC(NC(=O)c2ccc3c(c2)N(C(=O)c2ccc(F)cc2)CC3)CC1,-0.5,-0.6
COc1ccc(-c2cc(-c3c(O)c(OC)c4occc4c3OC)[nH]n2)cc1OC,85.8*,-1.7
Cc1cccc(C2=NN(c3ccccc3)[C@H](CO)[C@H]2c2ccc(Cl)cc2)c1,91.5*,-3.3
